Measured values: publication PMC7862700, “An all-to-all approach to the identification of sequence-specific readers for epigenetic DNA modifications on cytosine”

Tests used:
Test in all cases: DAPPL (digital affinity profiling via proximity ligation, sequencing); 10 mM Tris-HCl pH 7.5, 50 mM NaCl, 1 mM DTT, 4% glycerol, room temperature, 30 min; GST-TFs on glutathione beads, 16-mer random dsDNA library, 0.1% formaldehyde crosslink after washing; high values mean tight binding
Conditions in all cases: protein: recombinant; tags: N-terminal GST; dsDNA, one strand shown
ERF = target: T1, ERF (Homo sapiens, UniProt P50548 1-548)
T1 sequence: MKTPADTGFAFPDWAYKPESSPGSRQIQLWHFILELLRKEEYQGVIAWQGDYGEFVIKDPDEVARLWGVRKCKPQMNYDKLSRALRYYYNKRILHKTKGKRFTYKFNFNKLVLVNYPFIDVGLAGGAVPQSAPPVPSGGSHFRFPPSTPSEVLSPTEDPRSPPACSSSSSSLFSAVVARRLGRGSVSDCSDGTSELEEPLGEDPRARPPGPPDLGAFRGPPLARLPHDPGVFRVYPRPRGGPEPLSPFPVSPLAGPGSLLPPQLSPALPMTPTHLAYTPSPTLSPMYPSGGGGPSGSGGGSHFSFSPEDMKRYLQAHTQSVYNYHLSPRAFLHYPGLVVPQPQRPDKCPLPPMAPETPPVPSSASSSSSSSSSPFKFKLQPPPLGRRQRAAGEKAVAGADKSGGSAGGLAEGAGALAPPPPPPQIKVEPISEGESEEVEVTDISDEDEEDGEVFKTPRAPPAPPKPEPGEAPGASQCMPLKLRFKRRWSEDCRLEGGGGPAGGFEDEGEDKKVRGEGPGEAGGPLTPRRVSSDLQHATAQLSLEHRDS
Outline: (§1)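 Human transcription factors carrying a GST fusion were produced in yeast, bound to glutathione beads, tagged with DNA barcodes and pooled together with a tag-only sample. Each pool was held with 200 nmole of a random double-stranded 16-mer DNA library in Tris/NaCl/DTT/glycerol buffer for 30 min at room temperature, then washed, crosslinked in 0.1% formaldehyde, proximity-ligated with BsaI/T4 ligase (1 h, 37 °C), PCR-amplified and sequenced on an Illumina NextSeq500. Binding signal is the read frequency of each hexamer for a given factor divided by its frequency in the tag-only sample.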

ETV3L = target: T2, ETV3L (Homo sapiens, UniProt Q6ZN32 1-361)
T2 sequence: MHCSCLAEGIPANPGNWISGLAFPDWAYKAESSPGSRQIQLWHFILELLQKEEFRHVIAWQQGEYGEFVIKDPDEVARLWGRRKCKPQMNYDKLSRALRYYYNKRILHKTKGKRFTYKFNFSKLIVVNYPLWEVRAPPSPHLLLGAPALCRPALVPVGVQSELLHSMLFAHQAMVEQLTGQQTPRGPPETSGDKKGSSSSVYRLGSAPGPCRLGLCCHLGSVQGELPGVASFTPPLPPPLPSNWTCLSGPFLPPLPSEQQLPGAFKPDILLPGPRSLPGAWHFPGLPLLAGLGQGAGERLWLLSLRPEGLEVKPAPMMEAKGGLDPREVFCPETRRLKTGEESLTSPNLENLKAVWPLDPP
Outline: as §1

ETS2 = target: T3, ETS2 (Homo sapiens, UniProt P15036 1-469)
T3 sequence: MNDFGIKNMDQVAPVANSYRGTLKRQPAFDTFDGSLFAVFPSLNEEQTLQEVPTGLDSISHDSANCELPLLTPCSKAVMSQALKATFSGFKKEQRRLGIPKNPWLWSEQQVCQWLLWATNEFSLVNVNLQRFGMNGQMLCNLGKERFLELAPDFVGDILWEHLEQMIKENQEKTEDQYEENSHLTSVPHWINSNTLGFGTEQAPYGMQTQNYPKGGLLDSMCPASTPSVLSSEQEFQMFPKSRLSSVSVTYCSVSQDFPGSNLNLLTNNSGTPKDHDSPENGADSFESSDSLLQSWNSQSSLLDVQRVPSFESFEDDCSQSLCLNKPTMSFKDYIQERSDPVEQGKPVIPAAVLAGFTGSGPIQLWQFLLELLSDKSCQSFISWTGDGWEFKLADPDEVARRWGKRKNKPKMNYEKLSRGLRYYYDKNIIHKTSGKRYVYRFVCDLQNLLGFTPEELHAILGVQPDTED
Outline: as §1

SPDEF = target: T4, SPDEF (Homo sapiens, UniProt O95238 1-335)
T4 sequence: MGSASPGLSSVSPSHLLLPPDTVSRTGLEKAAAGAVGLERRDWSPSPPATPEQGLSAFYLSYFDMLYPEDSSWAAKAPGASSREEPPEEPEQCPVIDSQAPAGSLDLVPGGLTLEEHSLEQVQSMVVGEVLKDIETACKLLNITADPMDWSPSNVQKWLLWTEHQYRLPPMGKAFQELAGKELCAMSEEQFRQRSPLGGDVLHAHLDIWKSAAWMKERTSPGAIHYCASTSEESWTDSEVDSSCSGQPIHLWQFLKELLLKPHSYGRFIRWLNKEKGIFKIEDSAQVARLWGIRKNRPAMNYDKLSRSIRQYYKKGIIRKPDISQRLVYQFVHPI
Outline: as §1

ETV7 = target: T5, ETV7 (Homo sapiens, UniProt Q9Y603 1-341)
T5 sequence: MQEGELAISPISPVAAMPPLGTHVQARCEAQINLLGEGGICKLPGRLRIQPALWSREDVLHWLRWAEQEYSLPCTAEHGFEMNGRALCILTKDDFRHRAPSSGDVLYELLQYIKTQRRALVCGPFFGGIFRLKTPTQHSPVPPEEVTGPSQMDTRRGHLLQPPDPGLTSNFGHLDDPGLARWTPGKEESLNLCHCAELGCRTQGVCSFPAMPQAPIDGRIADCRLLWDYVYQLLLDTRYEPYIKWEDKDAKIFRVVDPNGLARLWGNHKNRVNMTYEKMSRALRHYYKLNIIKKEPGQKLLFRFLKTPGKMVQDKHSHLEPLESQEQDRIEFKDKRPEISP
Outline: as §1

ELF5 = target: T6, ELF5 (Homo sapiens, UniProt Q9UKW6-2 1-255)
T6 sequence: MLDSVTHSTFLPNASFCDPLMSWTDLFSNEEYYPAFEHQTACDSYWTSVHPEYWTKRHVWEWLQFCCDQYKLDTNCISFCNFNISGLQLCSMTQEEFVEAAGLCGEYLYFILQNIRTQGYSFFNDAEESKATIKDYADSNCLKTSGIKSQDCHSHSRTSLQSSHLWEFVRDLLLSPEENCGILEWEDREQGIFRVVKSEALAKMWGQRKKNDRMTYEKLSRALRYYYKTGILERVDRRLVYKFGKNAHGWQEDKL
Outline: as §1

ETV3 = target: T7, ETV3 (Homo sapiens, UniProt P41162-2 1-143)
T7 sequence: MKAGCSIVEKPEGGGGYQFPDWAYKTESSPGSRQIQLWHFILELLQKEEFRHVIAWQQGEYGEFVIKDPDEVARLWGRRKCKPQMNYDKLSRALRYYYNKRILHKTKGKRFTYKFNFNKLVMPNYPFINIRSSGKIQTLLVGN
Outline: as §1

ETV6 = ETV6 (Homo sapiens, UniProt P41212 1-452)
Outline: as §1

Chain of ETV6 (P41212 whole entry): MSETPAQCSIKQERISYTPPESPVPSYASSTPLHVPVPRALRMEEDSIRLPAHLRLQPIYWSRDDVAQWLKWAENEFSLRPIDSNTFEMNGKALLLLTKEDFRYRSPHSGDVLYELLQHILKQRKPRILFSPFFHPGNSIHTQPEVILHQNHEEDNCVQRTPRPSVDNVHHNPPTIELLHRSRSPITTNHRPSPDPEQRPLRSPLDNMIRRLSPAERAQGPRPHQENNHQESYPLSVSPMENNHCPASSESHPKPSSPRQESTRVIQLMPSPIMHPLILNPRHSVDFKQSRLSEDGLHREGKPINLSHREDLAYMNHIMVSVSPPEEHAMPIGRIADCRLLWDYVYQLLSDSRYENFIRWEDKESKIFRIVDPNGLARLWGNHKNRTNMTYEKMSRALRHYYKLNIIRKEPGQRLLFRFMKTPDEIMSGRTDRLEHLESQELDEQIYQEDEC

Sequence | binding signal (ERF) | binding signal (ETV3L) | binding signal (ETS2) | binding signal (SPDEF) | binding signal (ETV7) | binding signal (ELF5) | binding signal (ETV3) | binding signal (ETV6)
GGATTT | 1.17 fold enrichment (6-mer frequency, TF over GST control) | 1.21 fold enrichment (6-mer frequency, TF over GST control) | 1.24 fold enrichment (6-mer frequency, TF over GST control) | 1.57 fold enrichment (6-mer frequency, TF over GST control) | 1.07 fold enrichment (6-mer frequency, TF over GST control) | 1.38 fold enrichment (6-mer frequency, TF over GST control) | 1.21 fold enrichment (6-mer frequency, TF over GST control) | 1.3 fold enrichment (6-mer frequency, TF over GST control)
CGCTCA | 1.2 fold enrichment (6-mer frequency, TF over GST control) | 1.24 fold enrichment (6-mer frequency, TF over GST control) | 1.14 fold enrichment (6-mer frequency, TF over GST control) | 1.05 fold enrichment (6-mer frequency, TF over GST control) | 1.09 fold enrichment (6-mer frequency, TF over GST control) | 1.16 fold enrichment (6-mer frequency, TF over GST control) | 1.07 fold enrichment (6-mer frequency, TF over GST control) | 1.09 fold enrichment (6-mer frequency, TF over GST control)
ACTGCC | 1.4 fold enrichment (6-mer frequency, TF over GST control) | 1.46 fold enrichment (6-mer frequency, TF over GST control) | 1.29 fold enrichment (6-mer frequency, TF over GST control) | 1.46 fold enrichment (6-mer frequency, TF over GST control) | 1.34 fold enrichment (6-mer frequency, TF over GST control) | 1.43 fold enrichment (6-mer frequency, TF over GST control) | 1.46 fold enrichment (6-mer frequency, TF over GST control) | 1.4 fold enrichment (6-mer frequency, TF over GST control)
CCCCTT | 1.53 fold enrichment (6-mer frequency, TF over GST control) | 1.47 fold enrichment (6-mer frequency, TF over GST control) | 1.51 fold enrichment (6-mer frequency, TF over GST control) | 1.5 fold enrichment (6-mer frequency, TF over GST control) | 1.56 fold enrichment (6-mer frequency, TF over GST control) | 1.64 fold enrichment (6-mer frequency, TF over GST control) | 1.51 fold enrichment (6-mer frequency, TF over GST control) | 1.51 fold enrichment (6-mer frequency, TF over GST control)
CCCCCG | 1.17 fold enrichment (6-mer frequency, TF over GST control) | 1.13 fold enrichment (6-mer frequency, TF over GST control) | 1.06 fold enrichment (6-mer frequency, TF over GST control) | 1.13 fold enrichment (6-mer frequency, TF over GST control) | 1.05 fold enrichment (6-mer frequency, TF over GST control) | 1.07 fold enrichment (6-mer frequency, TF over GST control) | 1.22 fold enrichment (6-mer frequency, TF over GST control) | 1.12 fold enrichment (6-mer frequency, TF over GST control)
ATATAT | 1.51 fold enrichment (6-mer frequency, TF over GST control) | 1.41 fold enrichment (6-mer frequency, TF over GST control) | 1.39 fold enrichment (6-mer frequency, TF over GST control) | 1.43 fold enrichment (6-mer frequency, TF over GST control) | 1.29 fold enrichment (6-mer frequency, TF over GST control) | 1.42 fold enrichment (6-mer frequency, TF over GST control) | 1.41 fold enrichment (6-mer frequency, TF over GST control) | 1.44 fold enrichment (6-mer frequency, TF over GST control)
GCTGCT | 1.11 fold enrichment (6-mer frequency, TF over GST control) | 1.43 fold enrichment (6-mer frequency, TF over GST control) | 1.43 fold enrichment (6-mer frequency, TF over GST control) | 1.21 fold enrichment (6-mer frequency, TF over GST control) | 1.21 fold enrichment (6-mer frequency, TF over GST control) | 1.23 fold enrichment (6-mer frequency, TF over GST control) | 1.2 fold enrichment (6-mer frequency, TF over GST control) | 1.27 fold enrichment (6-mer frequency, TF over GST control)
GCTACG | 1.29 fold enrichment (6-mer frequency, TF over GST control) | 1.16 fold enrichment (6-mer frequency, TF over GST control) | 1.11 fold enrichment (6-mer frequency, TF over GST control) | 1.04 fold enrichment (6-mer frequency, TF over GST control) | 1.23 fold enrichment (6-mer frequency, TF over GST control) | 1.1 fold enrichment (6-mer frequency, TF over GST control) | 1.05 fold enrichment (6-mer frequency, TF over GST control) | 1.23 fold enrichment (6-mer frequency, TF over GST control)
TCCACT | 1.42 fold enrichment (6-mer frequency, TF over GST control) | 1.49 fold enrichment (6-mer frequency, TF over GST control) | 1.45 fold enrichment (6-mer frequency, TF over GST control) | 1.37 fold enrichment (6-mer frequency, TF over GST control) | 1.4 fold enrichment (6-mer frequency, TF over GST control) | 1.42 fold enrichment (6-mer frequency, TF over GST control) | 1.41 fold enrichment (6-mer frequency, TF over GST control) | 1.39 fold enrichment (6-mer frequency, TF over GST control)
TGAACC | 1.08 fold enrichment (6-mer frequency, TF over GST control) | 1.2 fold enrichment (6-mer frequency, TF over GST control) | 1.24 fold enrichment (6-mer frequency, TF over GST control) | 1.16 fold enrichment (6-mer frequency, TF over GST control) | 1.06 fold enrichment (6-mer frequency, TF over GST control) | 1.09 fold enrichment (6-mer frequency, TF over GST control) | 1.12 fold enrichment (6-mer frequency, TF over GST control) | 1.11 fold enrichment (6-mer frequency, TF over GST control)
CTTTCT | 1.63 fold enrichment (6-mer frequency, TF over GST control) | 1.5 fold enrichment (6-mer frequency, TF over GST control) | 1.55 fold enrichment (6-mer frequency, TF over GST control) | 1.44 fold enrichment (6-mer frequency, TF over GST control) | 1.46 fold enrichment (6-mer frequency, TF over GST control) | 1.5 fold enrichment (6-mer frequency, TF over GST control) | 1.52 fold enrichment (6-mer frequency, TF over GST control) | 1.52 fold enrichment (6-mer frequency, TF over GST control)
ACTCAT | 1.39 fold enrichment (6-mer frequency, TF over GST control) | 1.26 fold enrichment (6-mer frequency, TF over GST control) | 1.29 fold enrichment (6-mer frequency, TF over GST control) | 1.24 fold enrichment (6-mer frequency, TF over GST control) | 1.27 fold enrichment (6-mer frequency, TF over GST control) | 1.32 fold enrichment (6-mer frequency, TF over GST control) | 1.3 fold enrichment (6-mer frequency, TF over GST control) | 1.31 fold enrichment (6-mer frequency, TF over GST control)
CCCCGG | 1.34 fold enrichment (6-mer frequency, TF over GST control) | 1.24 fold enrichment (6-mer frequency, TF over GST control) | 1.17 fold enrichment (6-mer frequency, TF over GST control) | 1.28 fold enrichment (6-mer frequency, TF over GST control) | 1.18 fold enrichment (6-mer frequency, TF over GST control) | 1.3 fold enrichment (6-mer frequency, TF over GST control) | 1.43 fold enrichment (6-mer frequency, TF over GST control) | 1.21 fold enrichment (6-mer frequency, TF over GST control)
TGGTTC | 1.34 fold enrichment (6-mer frequency, TF over GST control) | 1.36 fold enrichment (6-mer frequency, TF over GST control) | 1.32 fold enrichment (6-mer frequency, TF over GST control) | 1.35 fold enrichment (6-mer frequency, TF over GST control) | 1.48 fold enrichment (6-mer frequency, TF over GST control) | 1.41 fold enrichment (6-mer frequency, TF over GST control) | 1.44 fold enrichment (6-mer frequency, TF over GST control) | 1.32 fold enrichment (6-mer frequency, TF over GST control)
CGTATC | 1.15 fold enrichment (6-mer frequency, TF over GST control) | 1.24 fold enrichment (6-mer frequency, TF over GST control) | 1.11 fold enrichment (6-mer frequency, TF over GST control) | 1.57 fold enrichment (6-mer frequency, TF over GST control) | 1.1 fold enrichment (6-mer frequency, TF over GST control) | 1.19 fold enrichment (6-mer frequency, TF over GST control) | 1.28 fold enrichment (6-mer frequency, TF over GST control) | 1.09 fold enrichment (6-mer frequency, TF over GST control)
